This is a sample that favours compounds with a hit; in the whole collection about 3.4% have one here.
ADAM10 inh: inhibitors of human ADAM10. 370,000 tested, 0.62% active. recombinant ADAM10, EDANS/DABCYL FRET peptide cleavage, 3 h. O14672. AID 720582. inhibition, % at 7 µM;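 active = inhibition above a per-campaign cutoff equal to the mean of compounds falling between control-based bounds plus 3 SD, cut at about 20% in these data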
proKLK7 act: proKLK7 (human) activation, primary screen; P49862; purified proKLK7, EDANS-DABCYL substrate fluorescence; 100% is mature enzyme control, 0% vehicle; activation, % at 7 µM; 370,000 tested, 0.9% active;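 active = activation above the mean of all tested compounds plus 3 SD, computed per campaign excluding outliers beyond control limits, cut at about 13% in these data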
Target sequence (P49862 whole entry, looked up): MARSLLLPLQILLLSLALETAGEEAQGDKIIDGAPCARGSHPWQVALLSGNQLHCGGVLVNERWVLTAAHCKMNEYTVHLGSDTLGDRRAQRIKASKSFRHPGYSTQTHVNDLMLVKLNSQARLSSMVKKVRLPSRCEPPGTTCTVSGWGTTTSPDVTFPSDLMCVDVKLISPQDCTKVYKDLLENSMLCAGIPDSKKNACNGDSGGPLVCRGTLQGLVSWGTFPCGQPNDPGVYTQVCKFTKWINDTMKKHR
ADAM17 inh: inhibits human ADAM17; P78536; recombinant ADAM17, EDANS/DABCYL FRET peptide cleavage; inhibition, % at 6.95 µM; 370,000 tested, 0.83% active; AID 720648;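 active = inhibition above the mean of compounds lying between control limits plus 3 SD, set per campaign, cut at about 8.5% in these data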
sPLA2-III inh: Inhibits HGIII-sPLA2 liposome hydrolysis, primary screen; Q9NZ20; QFRET BODIPY PC-A2 liposome hydrolysis, fluorescence; inhibition, % at 12.2 µM; 370,000 tested, 0.56% active;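 active = inhibition above mean plus 3 SD of compounds lying within the high and low control bounds, cut at about 19% in these data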
NRP1-CendR mod: modulators of CendR peptide binding to human neuropilin-1. O14786. FAM-RPARPAR peptide binding to NRP-1, fluorescence polarization. AID 602438. 360,000 tested, 0.85% active. inhibition, % at 25 µM;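 active = inhibition or corrected inhibition above about 18%, plus a signal ratio from 0.5 to 1.5, limit read from the data, passing the limit was not always enough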
ADAM10 counter: inhibits human ADAM10 in ADAM17 exosite counter-screen; recombinant ADAM10, EDANS/DABCYL FRET peptide cleavage, 3 h; shares compounds with ADAM17 inh; inhibition, % at 6.95 µM; 2,900 tested, 47% active;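 active = mean inhibition over the triplicate runs exceeds the activity threshold set in the earlier primary screen, cut at about 20% in these data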
ADAM17 confirm: human ADAM17 inhibition, confirmation. shares compounds with ADAM17 inh. recombinant ADAM17, EDANS/DABCYL QFRET peptide cleavage. inhibition, % at 6.95 µM. 2,900 tested, 65% active;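 active = mean inhibition across replicates above the hit cutoff set in the primary screen, cut at about 8.5% in these data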
Hits are given with their value; 0 = inactive; - = no result shown.

SMILES | ADAM10 inh | proKLK7 act | ADAM17 inh | sPLA2-III inh | NRP1-CendR mod | ADAM10 counter | ADAM17 confirm
O=C(CN1CCN(c2nc(-c3ccccc3)cs2)CC1)Nc1ccc(Cl)c(Cl)c1 | 0 | 0 | 8.8 | 0 | - | 0 | 12
CCCn1c(CCNc2nc(-c3cccc(Br)c3)cs2)nc2ccccc21 | 0 | 0 | 10.9 | 0 | 0 | 0 | 11.1
CCN=C1NC(c2ccccc2C(F)(F)F)C(C(=O)OC)=C(C)N1Cc1ccc(C(F)(F)F)cc1 (centres undefined) | 0 | 0 | 0 | 0 | - | - | -
N/C(=N\C(=O)OCc1ccccc1)N(Cc1ccccc1)C(C#CC1=CCCCC1)Cc1ccccc1 (centres undefined) | 0 | 0 | 0 | 0 | - | - | -
Nc1[nH]c(C(=O)c2ccc(Br)cc2)c(-c2ccc(Br)cc2)c1C(=O)N1CCCCC1 | 0 | - | 0 | 0 | - | - | -
COc1ccc(CN2C(NC(=O)OCc3ccccc3)=NC3=CC(C)(C)n4c(=O)n(-c5ccccc5)c(=O)n4C32)c(OC)c1 (centres undefined) | 0 | 0 | 0 | 0 | - | - | -
CCc1ccc(CCNC(=O)OCCCN2CCC3(CCC(c4ccccc4)CC3)C2=O)cc1 (centres undefined) | 0 | 0 | 9.4 | 0 | - | 36.2 | 15.4
CCOC(=O)Cc1nc(N2CCN(CCO)CC2)c2c(C)c(C(=O)OCC)sc2n1 | 0 | 0 | 0 | 0 | - | - | -
CCCN(CC1CC1)C(=O)CNc1nnnn1-c1ccccc1 | 0 | 0 | 0 | 0 | - | - | -
CCn1ncc(Br)c1C(=O)Nc1ccc(Cl)cn1 | 0 | 0 | 0 | 0 | 0 | - | -
O=C(NCc1ccccc1)[C@@H]1CCCN1C(=O)[C@H]1CCCN1C(=O)c1ccccc1C(F)(F)F | 0 | 0 | 0 | 0 | - | - | -
COC(=O)C1CN(Cc2cn(Cc3ccc(Cl)cc3)nn2)CCS(=O)(=O)N1Cc1ccc(OC)cc1 (centres undefined) | 0 | 0 | 0 | 0 | - | - | -
CCC(=O)Nc1ccc2c(c1)C(=O)N(C)[C@@H]1CC[C@@H](CC(=O)OC)O[C@H]1CO2 | 0 | 0 | 0 | 0 | - | - | -
Cc1ccc(-n2c(SCc3c(Cl)cccc3Cl)nnc2-c2ccco2)cc1 | 0 | 0 | 0 | 0 | - | - | -
CC(=O)Nc1ccc2nc(NC(=O)c3cccs3)sc2c1 | 0 | 0 | 0 | 0 | 0 | - | -
CC1C(=O)N(Cc2cn(CCC3OCCO3)nn2)CCS(=O)(=O)N1Cc1ccc(-c2ccc(F)cc2)cc1 (centres undefined) | 0 | 0 | 10 | 0 | 0 | 0 | 0
c1ccc(CSc2nnc(SCc3ccccn3)s2)nc1 | 0 | 0 | 9.0 | 0 | 0 | 0 | 0
O=C1NC(=O)C(Nc2cccc3ccccc23)S1 (centres undefined) | 0 | 0 | 0 | 0 | 0 | - | -
COc1ccc(S(=O)(=O)NN(C)c2ncc(C(F)(F)F)cc2Cl)cc1 | 0 | 0 | 9.4 | 0 | 0 | 0 | 0
CCN(CC)Cc1c(O)ccc2c(=O)c(-c3ccc4c(c3)OCCO4)coc12 | 0 | 0 | 0 | 0 | 0 | - | -
Cc1onc(-c2ccccc2Cl)c1C(=O)Nc1cccc2cccnc12 | 0 | 0 | 12 | 0 | 0 | 20 | 18
Cc1cc(NC(=O)COC(=O)c2cc([N+](=O)[O-])ccc2N2CCOCC2)ccc1Br | 0 | 0 | 8.7 | 0 | 0 | 45.7 | 19.4
CSCSC1=C(C#N)C(c2ccccc2Cl)C(C(C)=O)=C(C)N1 (centres undefined) | 0 | 0 | 15 | 0 | 0 | 0 | 9.3
Cc1nc2ccc(NC(=O)c3cc(Cl)ccc3F)cc2c(=O)[nH]1 | 0 | 0 | 0 | 0 | - | - | -
CN1CCN(C(c2ccc(C(F)(F)F)cc2)c2cc(Cl)c3cccnc3c2O)CC1 (centres undefined) | 0 | 0 | 12 | 0 | - | 36 | 16
CN(Cc1ccccc1)C(=O)c1nc[nH]c1C(=O)N1CCN(c2ccccc2)CC1 | 0 | 0 | 0 | 0 | 0 | - | -
CCC[C@H]1[C@@H](NC(=O)Nc2ccc3c(c2)OCO3)CC[C@@]23CCCN2C(=O)CCC[C@@H]13 | 0 | - | 0 | 0 | - | - | -
Cc1ccc(S(=O)(=O)N2CCCc3cc(NC(=O)c4c(F)cccc4F)ccc32)cc1 | 0 | 0 | 12 | 0 | 0 | 27 | 14

Screening results (PubChem BioAssay)
